# According to the supplement of paper PMC10037445:
# ± gives the standard deviation of the averaged measurements. Whole data set: some 2,900 compounds, median “NF-kB SEAP reporter activity, fold change vs agonist alone” near 0.99, cut for the highest 2% near 2.6. Only a selection was taken, and the highest values are over-represented in it overall.
# Assays:
# [1] = system: RAW-Dual; assay: NF-kB SEAP reporter activity, fold change vs agonist alone; cytotoxicity flag (confluency mask): not cytotoxic; higher = enhanced NF-kB activity
# How it was run: (§1)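 After 50 nL of library stock was delivered by pin tool to RAW-Dual macrophages (50,000 cells/well, DMEM, 384-well plates), a PRR agonist was added 1 h later and the plates were kept at 37 °C, 5% CO2. Twenty hours later, IRF was read from supernatant by QuantiLuc luminescence and NF-κB by QuantiBlue absorbance at 620 nm. Reporter activity is stated as fold change over agonist-alone wells. Wells with IncuCyte confluency under 70% of agonist controls in both mask sets were counted as cytotoxic.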
# [2] = system: RAW-Dual; assay: NF-kB SEAP reporter activity, fold change vs agonist alone; higher = enhanced NF-kB activity
# How it was run: as §1
# [3] = system: RAW-Dual; assay: NF-kB SEAP reporter activity, fold change vs agonist alone; cytotoxicity flag (confluency mask): cytotoxic (confluency <70% of control); higher = enhanced NF-kB activity
# How it was run: as §1
# [4] = agonist: ODN 1826 (TLR9) 0.5 ug/mL
# [5] = agonist: Pam2CSK4 (TLR2/6) 0.1 ug/mL
# [6] = agonist: Pam3CSK4 (TLR2/1) 0.1 ug/mL
# [7] = library stock concentration (final ~1000-fold dilution): 10 mM, cytotoxicity flag (confluency mask): not cytotoxic, agonist: MPLA (TLR4) […]
# [8] = library stock concentration (final ~1000-fold dilution): 10 mM, cytotoxicity flag (confluency mask): not cytotoxic, agonist: Imiquimod (TLR7) […]
# [9] = library stock concentration (final ~1000-fold dilution): 10 mM water, cytotoxicity flag (confluency mask): not cytotoxic, agonist: Imiquimod (TLR7) […]
# [10] = library stock concentration (final ~1000-fold dilution): 10 mM water, cytotoxicity flag (confluency mask): not cytotoxic, agonist: MPLA (TLR4) […]
# [11] = library stock concentration (final ~1000-fold dilution): 10 mM, cytotoxicity flag (confluency mask): cytotoxic (confluency <70% of control), agonist: Imiquimod (TLR7) […]
# [12] = library stock concentration (final ~1000-fold dilution): 10 mM, cytotoxicity flag (confluency mask): cytotoxic (confluency <70% of control), agonist: MPLA (TLR4) […]
smiles,measurement,setting,value
CC(C)C1=CC2=CCC3C(C)(C(=O)O)CCCC3(C)C2CC1 (stereo not drawn) (library stock concentration (final ~1000-fold dilution): 10 mM),NF-kB SEAP reporter activity,[1]; agonist: LPS (TLR4) 0.1 ug/mL,0.876
same,NF-kB SEAP reporter activity,[1]; [4],0.965
same,NF-kB SEAP reporter activity,[1]; [5],1.03
same,NF-kB SEAP reporter activity,[1]; [6],0.83
CC(C)C1=CC2=CCC3C(C)(C(=O)O)CCCC3(C)C2CC1 (stereo not drawn),NF-kB SEAP reporter activity,[2]; [7],1.07
CC(C)CC(=O)NC(C(=O)NC(C(=O)NC(CC(C)C)C(O)CC(=O)NC(C)C(=O)NC(CC(C)C)C(O)CC(=O)O)C(C)C)C(C)C (stereo not drawn) (library stock concentration (final ~1000-fold dilution): 10 mM),NF-kB SEAP reporter activity,[1]; agonist: LPS (TLR4) 0.1 ug/mL,0.983
same,NF-kB SEAP reporter activity,[1]; [4],0.596
same,NF-kB SEAP reporter activity,[1]; [5],1
same,NF-kB SEAP reporter activity,[1]; [6],0.967
CC(C)CC(=O)NC(C(=O)NC(C(=O)NC(CC(C)C)C(O)CC(=O)NC(C)C(=O)NC(CC(C)C)C(O)CC(=O)O)C(C)C)C(C)C (stereo not drawn),NF-kB SEAP reporter activity,[2]; [8],1.01
same,NF-kB SEAP reporter activity,[2]; [7],1
CCOCc1nc2c(N)nc3ccccc3c2n1CC(C)(C)O (library stock concentration (final ~1000-fold dilution): 3.2 mM),NF-kB SEAP reporter activity,[1]; agonist: LPS (TLR4) 0.1 ug/mL,3.55
same,NF-kB SEAP reporter activity,[1]; [4],1.69
same,NF-kB SEAP reporter activity,[1]; [5],0.415
same,NF-kB SEAP reporter activity,[1]; [6],0.673
CCOCc1nc2c(N)nc3ccccc3c2n1CC(C)(C)O,NF-kB SEAP reporter activity,"[2]; library stock concentration (final ~1000-fold dilution): 3.2 mM, cytotoxicity flag (confluency mask): not cytotoxic, agonist: Imiquimod (TLR7) […]",1.27
same,NF-kB SEAP reporter activity,"[2]; library stock concentration (final ~1000-fold dilution): 3.2 mM, cytotoxicity flag (confluency mask): not cytotoxic, agonist: MPLA (TLR4) […]",2.17
CC(=O)NC1C(NC(=N)N)C=C(C(=O)O)OC1C(O)C(O)CO (stereo not drawn),NF-kB SEAP reporter activity,[2]; [9],0.917
same,NF-kB SEAP reporter activity,[2]; [10],1.03
CC(=O)NC1C(NC(=N)N)C=C(C(=O)O)OC1C(O)C(O)CO (stereo not drawn) (library stock concentration (final ~1000-fold dilution): 10 mM water),NF-kB SEAP reporter activity,[1]; agonist: LPS (TLR4) 0.1 ug/mL,1.37
same,NF-kB SEAP reporter activity,[1]; [4],1.17
same,NF-kB SEAP reporter activity,[1]; [5],1.19
same,NF-kB SEAP reporter activity,[1]; [6],1.07
CC1CN(CC(=O)Nc2ccc3c(c2)Cc2cccc(-c4cc(=O)cc(N5CCOCC5)o4)c2S3)CC(C)O1 (stereo not drawn),NF-kB SEAP reporter activity,[2]; [8],1.54
same,NF-kB SEAP reporter activity,[2]; [7],2.82
O=c1cc(-c2cccc3c2Sc2ccccc2S3)oc(N2CCOCC2)c1,NF-kB SEAP reporter activity,[2]; [8],1.04
same,NF-kB SEAP reporter activity,[2]; [7],2.17
CC1CN(CC(=O)Nc2ccc3c(c2)Cc2cccc(-c4cc(=O)cc(N5CCOCC5)o4)c2S3)CC(C)O1 (stereo not drawn) (library stock concentration (final ~1000-fold dilution): 10 mM),NF-kB SEAP reporter activity,[1]; agonist: LPS (TLR4) 0.1 ug/mL,5.33
same,NF-kB SEAP reporter activity,[1]; [4],0.922
same,NF-kB SEAP reporter activity,[1]; [5],1.36
same,NF-kB SEAP reporter activity,[1]; [6],1.99
O=c1cc(-c2cccc3c2Sc2ccccc2S3)oc(N2CCOCC2)c1 (library stock concentration (final ~1000-fold dilution): 10 mM),NF-kB SEAP reporter activity,[1]; agonist: LPS (TLR4) 0.1 ug/mL,2.66
same,NF-kB SEAP reporter activity,[1]; [4],0.715
same,NF-kB SEAP reporter activity,[1]; [5],0.748
same,NF-kB SEAP reporter activity,[1]; [6],0.948
CNC(=O)C(Cc1c[nH]c2ccccc12)NC(=O)C(CC(=O)NO)CC(C)C (stereo not drawn) (library stock concentration (final ~1000-fold dilution): 10 mM),NF-kB SEAP reporter activity,[1]; agonist: LPS (TLR4) 0.1 ug/mL,0.932
same,NF-kB SEAP reporter activity,[1]; [4],0.999
same,NF-kB SEAP reporter activity,[1]; [5],1.03
same,NF-kB SEAP reporter activity,[1]; [6],1.01
CNC(=O)C(Cc1c[nH]c2ccccc12)NC(=O)C(CC(=O)NO)CC(C)C (stereo not drawn),NF-kB SEAP reporter activity,[2]; [8],1.04
same,NF-kB SEAP reporter activity,[2]; [7],1.23
CN1C2CCCC1CC(NC(=O)c1nn(C)c3ccccc13)C2.Cl (stereo not drawn),NF-kB SEAP reporter activity,[2]; [9],0.874
same,NF-kB SEAP reporter activity,[2]; [10],1
CN1C2CCCC1CC(NC(=O)c1nn(C)c3ccccc13)C2.Cl (stereo not drawn) (library stock concentration (final ~1000-fold dilution): 10 mM water),NF-kB SEAP reporter activity,[1]; agonist: LPS (TLR4) 0.1 ug/mL,1.2
same,NF-kB SEAP reporter activity,[1]; [4],1.06
same,NF-kB SEAP reporter activity,[1]; [5],1.04
same,NF-kB SEAP reporter activity,[1]; [6],1.11
CC1(C)CCC2(NC(=O)C(C)(F)F)CCC3(C)C(C(=O)C=C4C5(C)C=C(C#N)C(=O)C(C)(C)C5CCC43C)C2C1 (stereo not drawn),NF-kB SEAP reporter activity,[2]; [11],0.14 ± 0.006
same,NF-kB SEAP reporter activity,[2]; [12],0.254 ± 0.0072
CC1(C)CCC2(NC(=O)C(C)(F)F)CCC3(C)C(C(=O)C=C4C5(C)C=C(C#N)C(=O)C(C)(C)C5CCC43C)C2C1 (stereo not drawn) (library stock concentration (final ~1000-fold dilution): 10 mM),NF-kB SEAP reporter activity,[3]; agonist: LPS (TLR4) 0.1 ug/mL,0.358 ± 0.053
same,NF-kB SEAP reporter activity,[3]; [4],0.173 ± 0.0087
same,NF-kB SEAP reporter activity,[3]; [5],0.0759 ± 0.018
same,NF-kB SEAP reporter activity,[3]; [6],0.163 ± 0.0017
C=CC(C)(/C=C/c1ccc(O)cc1)CCC=C(C)C (stereo not drawn),NF-kB SEAP reporter activity,[2]; [8],1.1
same,NF-kB SEAP reporter activity,[2]; [7],1.12
C=CC(C)(/C=C/c1ccc(O)cc1)CCC=C(C)C (stereo not drawn) (library stock concentration (final ~1000-fold dilution): 10 mM),NF-kB SEAP reporter activity,[1]; agonist: LPS (TLR4) 0.1 ug/mL,0.878
same,NF-kB SEAP reporter activity,[1]; [4],1.02
same,NF-kB SEAP reporter activity,[1]; [5],0.934
same,NF-kB SEAP reporter activity,[1]; [6],1.16
C=CCNC1=C2CC(C)CC(OC)C(O)C(C)/C=C(\C)C(OC(N)=O)C(OC)/C=C\C=C(/C)C(=O)NC(=CC1=O)C2=O (stereo not drawn) (library stock concentration (final ~1000-fold dilution): 10 mM),NF-kB SEAP reporter activity,[3]; agonist: LPS (TLR4) 0.1 ug/mL,0.289
same,NF-kB SEAP reporter activity,[3]; [4],0.221
same,NF-kB SEAP reporter activity,[3]; [5],0.0862
same,NF-kB SEAP reporter activity,[3]; [6],0.182
C=CCNC1=C2CC(C)CC(OC)C(O)C(C)/C=C(\C)C(OC(N)=O)C(OC)/C=C\C=C(/C)C(=O)NC(=CC1=O)C2=O (stereo not drawn),NF-kB SEAP reporter activity,[2]; [11],0.313
same,NF-kB SEAP reporter activity,[2]; [12],0.516
CN1CCN(c2nc(C3=C(c4c[nH]c5ccccc45)C(=O)NC3=O)c3ccccc3n2)CC1 (library stock concentration (final ~1000-fold dilution): 10 mM),NF-kB SEAP reporter activity,[3]; agonist: LPS (TLR4) 0.1 ug/mL,2.03
same,NF-kB SEAP reporter activity,[3]; [4],1.29
same,NF-kB SEAP reporter activity,[3]; [5],1.84
same,NF-kB SEAP reporter activity,[3]; [6],3.14
CN1CCN(c2nc(C3=C(c4c[nH]c5ccccc45)C(=O)NC3=O)c3ccccc3n2)CC1,NF-kB SEAP reporter activity,[2]; [11],2.99
same,NF-kB SEAP reporter activity,[2]; [12],2.19
COc1ccc2c(c1)c(C1=C(c3c[nH]c4ccccc34)C(=O)NC1=O)cn2CCCN(C)C,NF-kB SEAP reporter activity,[2]; [11],2.44
same,NF-kB SEAP reporter activity,[2]; [12],1.71
